Assay outcomes deposited in PubChem BioAssay by National Center for Advancing Translational Sciences (NCATS).
EPAC2 ag = activates human EPAC2 exchange factor | hit rate 0.079% among 360,000 | Potency, µM (titrated, usually from 154 µM), for inactives: at the highest dose activation, hits mostly activators | AID 720711 | EPAC2 activation, biochemical qHTS; response scale: 100% = 6.5 mM cAMP response | Q8WZA2; further: nearly all actives have a fitted effect of over 50% in size
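Setup: EPAC2 100 nM, labeled Rap1B complex 250 nM, free GDP 50 uM. Compound titrations pinned in, brief spin, 5 min room temperature incubation. Kinetic fluorescence read over 30 min, normalized to 6.5 mM cAMP.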
RGS4 inhibitor = inhibitors of human regulator of G protein signaling 4 | P49798 | Transcreener GDP fluorescence polarization, RGS4-accelerated GTP hydrolysis | Potency, µM (titrated, usually from 114 µM), without a hit: at the top dose activity change, negative = inhibition, hits mostly inhibitors | hit rate 0.039% among 390,000; further: on the % scale 0 is the no-effect control and ±100 the full control effect; nearly all actives have a fitted effect of over 75% in size
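MLSMR compounds (23 nl, pin-transferred) preincubated 10 min at room temperature with a 500nM (2x) first reagent, then RGS4 at 900nM (2x) plus Transcreener GDP mix added; fluorescence polarization (620/688 nm) read before and after 90 min at 30 °C.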
EPAC2 antagonist = EPAC2 (human) antagonism | Q8WZA2 | EPAC2 GEF exchange of Rap1B-BODIPY-GDP, fluorescence | Potency, µM (highest dose often 114 µM), inactives show at the highest dose activity, negative = inhibition, hits mostly inhibitors | hit rate 0.18% among 360,000 | AID 720708; further: on the % scale 0 is the no-effect control and ±100 the full control effect; nearly all actives have a fitted effect of over 45% in size
EPAC1 antagonist = antagonists of human EPAC1. EPAC1 GEF assay, Rap1b-BODIPY-GDP exchange fluorescence. Potency, µM (titrated, usually from 115 µM), for the others: at the top dose activity change, negative = inhibition, hits mostly inhibitors. hit rate 0.14% among 360,000. AID 720709;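 further: plate controls were vehicle for no effect and positive control for full effect; nearly all actives have a fitted effect of over 50% in size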
Target sequence (O95398 whole entry, looked up): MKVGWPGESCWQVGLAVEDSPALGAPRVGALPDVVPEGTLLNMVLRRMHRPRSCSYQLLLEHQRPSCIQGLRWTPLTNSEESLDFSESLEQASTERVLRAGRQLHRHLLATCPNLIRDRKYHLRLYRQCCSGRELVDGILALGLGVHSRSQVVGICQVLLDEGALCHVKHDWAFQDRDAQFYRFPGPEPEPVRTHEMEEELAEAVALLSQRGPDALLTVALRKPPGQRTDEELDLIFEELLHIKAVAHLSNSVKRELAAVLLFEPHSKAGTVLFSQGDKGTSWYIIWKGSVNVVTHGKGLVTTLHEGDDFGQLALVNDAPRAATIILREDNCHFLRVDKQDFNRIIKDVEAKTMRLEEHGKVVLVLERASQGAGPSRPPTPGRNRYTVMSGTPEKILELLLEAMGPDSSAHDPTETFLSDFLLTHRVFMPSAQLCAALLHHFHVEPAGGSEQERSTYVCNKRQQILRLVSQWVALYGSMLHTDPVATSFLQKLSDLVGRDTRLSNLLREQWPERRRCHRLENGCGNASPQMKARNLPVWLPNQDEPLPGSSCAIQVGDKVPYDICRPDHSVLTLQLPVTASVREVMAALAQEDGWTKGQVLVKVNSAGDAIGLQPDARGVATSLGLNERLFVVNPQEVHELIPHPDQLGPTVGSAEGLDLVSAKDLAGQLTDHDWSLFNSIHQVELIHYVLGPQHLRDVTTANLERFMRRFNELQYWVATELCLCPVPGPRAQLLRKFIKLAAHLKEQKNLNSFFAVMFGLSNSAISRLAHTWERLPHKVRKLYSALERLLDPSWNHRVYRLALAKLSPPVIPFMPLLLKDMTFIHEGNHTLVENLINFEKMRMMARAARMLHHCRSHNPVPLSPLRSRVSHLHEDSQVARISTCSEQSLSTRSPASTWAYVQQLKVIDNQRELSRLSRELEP
BRCA1 expr up = BRCA1 expression activation | hit rate 1.1% among 380,000 | Potency, µM (titrated, usually from 46.1 µM), without a hit: at the highest dose activation, most hits filed as activators | AID 624202 | MCF7-BRCA1-FFLuc reporter, luminescence, 48 h; response scale: scaled: vehicle 0%, 10 µM genistein 100%; further: nearly all actives have a fitted effect of over 80% in size
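Quantitative HTS in MCF7 cells stably reporting BRCA1 expression via firefly luciferase. Compound treatment lasts 48 h at 37 °C in phenol-red free MEM. Activation is expressed relative to genistein at 10 microM and DMSO.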
EPAC1 agonist = agonists of human EPAC1. Potency, µM (series often up to 154 µM), for the others: at the top dose activation, hits mostly activators. hit rate 0.073% among 360,000. EPAC1 agonist qHTS, biochemical assay; response scale: 100% = response to 6.5 mM cAMP. O95398; further: nearly all actives have a fitted effect of over 60% in size
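Compounds were pinned as a concentration titration into mixtures of EPAC1 (100 nM), BODIPY-GDP-loaded Rap1B (250 nM) and GDP (50 uM). After 5 min at room temperature, fluorescence was followed for 30 min; activity was scaled to 6.5 mM cAMP.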
* marks the source's active call; other numbers are inactive results; ? = inconclusive; · = not tested or not shown; [ ] = another dose, or the depositor's remark. Only some compounds are listed: those with a hit (about 1.3% of all), similar ones and a draw of the others. The call rests on the fitted dose curve; in most records, active means well fitted curve in the direction sought with a large enough effect; inconclusive means small, poorly fitted or top-dose-only effect, or another doubt; inactive means no such curve, though single readings can be large; an effect the other way counts as inactive or inconclusive. Potency means the concentration at half of the fitted maximal effect.

SMILES | EPAC2 ag | RGS4 inhibitor | EPAC2 antagonist | EPAC1 antagonist | BRCA1 expr up | EPAC1 agonist
CCCCCOc1ccc(CN2CCOCC2)cc1Cl | 12% | -11% | -6% | 8% | 8.9µM* | 6%
O=C(NC1CCCCCCC1O)c1ccccc1 (configuration not stated) | 4% | -42% | 13% | 4% | 38% | -10%
CCOC(=O)c1c(C)[nH]c(CCC(=O)NCCCN2CCN(c3cc(Cl)ccc3C)CC2)c1C | · | 23% | · | · | · | ·
CCc1ccc(NC(=S)NC(=O)CC(C)C)cc1 | -3% | -8% | 4% | -15% | 6.3µM* | -12%
Cc1nc2ccccc2c(=O)n1/N=C/c1ccccc1Cl | 17% | -10% | -4% | -20% | 10µM* | -1%
COc1ccc2c(CCNC(=O)Nc3ccccc3)c[nH]c2c1 | 8% | 8% | -7% | 4% | 8% | 4%
CC1CCCN(c2nc3ccsc3c(=O)s2)C1 (configuration not stated) | 4% | 40% | -1% | -14% | 13µM* | 14%
CS(=O)(=O)c1ccc(-c2cccc(NC(=O)c3ccc(Br)o3)c2)nn1 | 3% | 20% | 10% | -13% | -26% | 3%
C[C@]12CC[C@@H]3c4ccc(O)cc4CC[C@H]3[C@@H]1C[C@@H](O)[C@@H]2O[C@@H]1O[C@H](C(=O)O)[C@@H](O)[C@H](O)[C@H]1O | 6% | -27% | 0% | -12% | -18% | -23%
O=C(NCCc1ccc(Cl)cc1)c1ccc(Br)s1 | 0% | -13% | 1% | -5% | 3.5µM* | -9%
COc1ccc2nc(NC(=O)c3c(C)noc3C)sc2c1 | -3% | 7% | ? | 5% | 2.8µM* | 0%
CCn1nnc2sc3c(c2c1=O)CCC(C)C3 (configuration not stated) | -9% | -10% | 3% | 0% | 13µM* | 5%
CN(C(=O)C=Cc1ccccc1)c1ccccc1 | 3% | 11% | -5% | 1% | 72% | 10%
C[C@@H]1CN([C@H](C)CO)C(=O)c2cc(-c3ccc(C#N)cc3)cnc2O[C@H]1CN(C)C(=O)c1ccccc1 | -1% | · | 3% | 2% | 4% | -2%
COc1cc2c(cc1NC(=S)NC(=O)/C=C/c1ccco1)oc1ccccc12 | 6% | -6% | 10% | -3% | -18% | -9%
Cn1c(C(=O)N2CCCC(C(=O)O)C2)cc2sccc21 (configuration not stated) | 7% | -10% | 12% | 13% | -2% | -3%
C(=N\n1cnnc1)/c1ccc(OCc2cccc3ccccc23)cc1 | 5% | 27% | -6% | -26% | 32% | -3%
C/C(=C\c1ccccc1F)C(=O)c1c(C)cc(C)[nH]c1=O | 16% | 20% | 7% | -12% | 15% | -1%
[N-]=[N+]=Nc1ccc(C(=O)CSC[C@H](NC(=O)CC[C@H](N)C(=O)O)C(=O)NCC(=O)O)cc1 | · | 3.4µM* | · | · | · | ·
Cc1cccc(NC(=O)CSc2nnc(-c3n[nH]c4ccccc34)o2)c1 | 5% | 1% | 3% | 11% | 13µM* | 3%
O=C(O)CN1C(=O)/C(=C\c2ccccc2OCc2ccccc2)SC1=S | 0% | · | ? | -14% | 2% | -1%
CCOc1ccc(NC(=S)NC(=O)c2ccco2)cc1 | 10% | -9% | -17% | 3% | 7.1µM* | 2%
O=C(Cc1ccccc1)Nc1nc2ccccc2s1 | 3% | -6%[11.4 µM] | -14% | -3% | 10µM* | -3%
OCCc1ccc(O)c(-n2nc3ccccc3n2)c1 | 1% | 3% | -3% | -14% | 11µM* | 6%
CCN1CCN(Cc2c(O)ccc3c2O/C(=C\c2ccccc2)C3=O)CC1 | 13% | -7% | 8% | 28% | 0% | 19%
SMILES | EPAC2 ag | RGS4 inhibitor | EPAC2 antagonist | EPAC1 antagonist | BRCA1 expr up | EPAC1 agonist
CC(C)CC1C(=O)N(Cc2cn(CCC3OCCCO3)nn2)CCS(=O)(=O)N1Cc1ccc(-c2ccc(Cl)cc2)cc1 (configuration not stated) | -1% | · | ? | 0% | -10% | -6%
CC1(C)CC(=O)C(C=NCC(O)c2ccccc2)=C(O)C1 (configuration not stated) | -2% | -4% | 6% | 21% | 0% | -2%
Cc1ccc(-c2ncns2)cc1 | 8% | -36% | 17% | -15% | -15% | 0%
O=C(OCC(=O)c1ccc(Cl)cc1Cl)c1ccccn1 | 1% | 28% | -4% | -3% | -28% | 4%
O=c1oc2c(CN3CCOCC3)c(O)ccc2c2ccccc12 | 7% | -21% | 6% | -1% | 14µM* | -1%
O=C(CC1CCCCC1)N=C1SC2CS(=O)(=O)CC2N1c1ccccc1 (configuration not stated) | -10% | -22%[56.9 µM] | 3% | -3% | -6% | 4%
COc1ccc(C(=O)Cc2cc3ccccc3oc2=O)cc1 | 3% | -24% | 0% | -3% | 4.5µM* | 1%
O=c1c2oc3ccccc3c2ncn1Cc1ccccc1F | -1% | -20% | 9% | 6% | 39% | -3%
COc1ccc(NC(=S)c2ccccc2)cc1 | -4% | 17% | -1% | 0% | 7.9µM* | 1%
Cc1ccc(NCc2nc3ccccc3n2C)cc1 | -6% | -27% | -1% | 8% | 62% | 5%
CSc1ccccc1OCc1cc(C(=O)N[C@H]2CCCCNC2=O)no1 | 6% | -15% | -1% | 5% | 11µM* | 2%
O=C(CSc1ncc(-c2ccc(F)cc2)[nH]1)N1CCCCC1 | 7% | 17% | 1% | 7% | 11µM* | -3%
COc1ccccc1C(=O)Nc1ccccc1N1CCN(S(C)(=O)=O)CC1 | 4% | 29% | -5% | -13% | -24% | -1%
CCOC(=O)c1ccc(NC(=O)c2ccco2)cc1 | 1% | -12% | 4% | 2% | 7.1µM* | -8%
O=C(NNC(=O)c1cccs1)c1ccc(Br)cc1 | 11% | 16% | -12% | -9% | 13µM* | 11%
C/C(=N\NC(=O)c1ccn(C)n1)c1cccc(NC(=O)c2ccc(C)s2)c1 | 8% | 15% | 4% | 36% | 11µM* | -6%
COc1cc2c(cc1OC)CN(c1ccc3ccccc3n1)CC2 | 15% | -19% | -13% | -11% | 11µM* | 2%
CCC(C)c1ccc(OCC(=O)Nc2cccc3ccc(C)nc23)cc1 (configuration not stated) | · | -13% | · | · | · | ·
Cc1cccc(Nc2ncc3c(n2)CC(C)CC3=O)c1 (configuration not stated) | -30% | 0% | 4% | -5% | 5µM* | -10%
Cc1ccccc1/C=C1\CCCc2ccccc2C1=O | 2% | 19% | 11% | 7% | 7.1µM* | 3%
Cc1[nH]nc2c1C(c1cccnc1)N(c1ccc(Br)cc1)C2=O (configuration not stated) | 8% | 23% | 0% | -6% | -1% | 4%
CC(=O)Nc1cccc(OCCCOc2ccc([N+](=O)[O-])cc2)c1 | -5% | 18% | 17% | -5% | 18% | 3%
